The source of these data is PubChem BioAssay (NCI).

Values joined by “and” are separate entries in the source; they are usually repeats but may differ in a detail not shown here. Equal values may be shown once. The panel holds about 83,000 compounds, 20% with a hit somewhere; the sample as a whole holds those more often.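 Negative percent growth values reflect cell death: -40 means 40% of the cells present at the start died, and -100 means all died.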 Active and inactive are the calls of the source. How the source made its calls: active means growth percent below 10; inactive means the rest.

Some test systems named below: HCT-15 colon; HT29 colon; SNB-75 CNS; SNB-19 CNS; U251 CNS; PC-3 prostate; SK-MEL-5 melanoma; UACC-62 melanoma; LOX IMVI melanoma; SK-MEL-28 melanoma; SK-MEL-2 melanoma; EKVX NSCLC; SN12C renal; UO-31 renal; TK-10 renal; ACHN renal; CAKI-1 renal; CCRF-CEM leukemia; MOLT-4 leukemia; A498 renal.
Common to all, as to assay: NCI-60 one-dose screen, 48 h (100 = growth as untreated, 0 = no growth, -100 = all killed)
Common to all, as to conditions: 10 µM unless noted

Regarding `C#CCOc1ccc(/C=N/Nc2nc(-c3ccc(OC)cc3)cs2)cc1`, the growth in the assay on HCT-15 colon is 80.1% (inactive); with HT29 colon, 105% (inactive); in the assay on SNB-75 CNS it was 86.2% (inactive); with SNB-19 CNS, 87.8% (inactive); with U251 CNS it was 96.4% (inactive); in the assay with PC-3 prostate it was 73.1% (inactive). The growth with SK-MEL-5 melanoma was 70.1% (inactive); in the assay on UACC-62 melanoma, 67.1% (inactive); with LOX IMVI melanoma it was 89.7% (inactive); with SK-MEL-28 melanoma, 102% (inactive); with SK-MEL-2 melanoma it was 95.8% (inactive); with EKVX NSCLC it was 62.8% (inactive). For the same compound, the growth is 78.3% (inactive) in the assay with SN12C renal; 66.8% (inactive) in the assay on UO-31 renal; 101% (inactive) with TK-10 renal; 84.2% (inactive) in the assay on ACHN renal; 66.3% (inactive) with CAKI-1 renal; 76.1% (inactive) with CCRF-CEM leukemia. Moreover, the growth in the assay with MOLT-4 leukemia was 73.7% (inactive).
In the case of `CCCCCCCCCC(=O)NC(C)(C)C(=O)N1CCC[C@H]1C(=O)N[C@@H](CC(C)C)C(=O)N[C@@](C)(CC)C(=O)N[C@@H](CCC(N)=O)C(=O)N[C@H](CCC(N)=O)C(=O)NC(C)(C)C(=O)NC(C)(C)C(=O)N[C@@H](CCC(N)=O)C(=O)N[C@H](CC(C)C)C(=O)N[C@H](CO)CC(C)C`, the growth was -79.6% (active) and 23.1% (inactive) in the assay with HCT-15 colon; -51.5% (active) and -46.3% (active) in the assay on HT29 colon; -66.3% (active) and -94% (active) with SNB-75 CNS; -96.3% (active) and -99% (active) with SNB-19 CNS; -92% (active) and -81.5% (active) in the assay with U251 CNS; -94.1% (active) and -55.4% (active) with PC-3 prostate. In addition, the growth with SK-MEL-5 melanoma was -96.7% (active) and -93.7% (active); in the assay with UACC-62 melanoma, -96.7% (active) and -91.7% (active); in the assay on LOX IMVI melanoma, -91.5% (active) and -88.4% (active); with SK-MEL-28 melanoma, -97.9% (active) and -99.9% (active); with SK-MEL-2 melanoma it was -86.8% (active) and -74.3% (active); with EKVX NSCLC, -87.8% (active) and -64.6% (active). Further, the growth in the assay on SN12C renal is -86.4% (active) and -84.1% (active); in the assay on UO-31 renal, -94% (active) and 26.4% (inactive); with TK-10 renal, -70.9% (active) and 14.9% (inactive); in the assay with ACHN renal, -85.3% (active) and 18.4% (inactive); in the assay on CAKI-1 renal it was -67.5% (active) and 5.79% (active); in the assay on CCRF-CEM leukemia it was -72% (active) and -39.7% (active). The growth in the assay with MOLT-4 leukemia was -81.5% (active) and -26.1% (active).
`CC(=O)N(O)CCCCCNC(=O)CCC(=O)N(O)CCCCCNC(=O)CCC(=O)N(O)CCCCCN(CCCCCCCCCC[P+](c1ccccc1)(c1ccccc1)c1ccccc1)CCCCCCCCCC[P+](c1ccccc1)(c1ccccc1)c1ccccc1`: the growth in the assay with HCT-15 colon was 51.1% (inactive); in the assay with HT29 colon, 5.49% (active); in the assay on SNB-75 CNS, -11% (active); in the assay with SNB-19 CNS it was 17.2% (inactive); in the assay on U251 CNS it was 6.66% (active); with PC-3 prostate, 19.6% (inactive). For the same compound, the growth with SK-MEL-5 melanoma is -45.9% (active); in the assay on UACC-62 melanoma, -10.6% (active); with LOX IMVI melanoma it was -15% (active); in the assay on SK-MEL-28 melanoma it was 13.4% (inactive); in the assay with SK-MEL-2 melanoma it was -46.7% (active); in the assay on EKVX NSCLC it was 5.96% (active). For the same compound, the growth in the assay on SN12C renal is 1.45% (active); in the assay with UO-31 renal, 52.3% (inactive); in the assay with TK-10 renal it was 26.5% (inactive); in the assay with ACHN renal it was 29.7% (inactive); in the assay with CAKI-1 renal, 29.3% (inactive); in the assay with A498 renal, -3.27% (active). For the same compound, the growth with CCRF-CEM leukemia is 5.87% (active); in the assay on MOLT-4 leukemia it was 8.41% (active).
On to `Cn1cc(-c2cc3ncnc(Nc4ccc(NC(=O)Nc5cc(C(C)(C)C)on5)cc4)c3s2)cn1`, for which the growth in the assay with HCT-15 colon is 27.9% (inactive); in the assay with HT29 colon, 16.7% (inactive); with SNB-75 CNS, 6.15% (active); in the assay on SNB-19 CNS it was 56.4% (inactive); in the assay on U251 CNS, 37.9% (inactive); in the assay with PC-3 prostate, 28.5% (inactive). Besides, the growth with SK-MEL-5 melanoma was 20.8% (inactive); in the assay with UACC-62 melanoma it was 22.2% (inactive); in the assay with LOX IMVI melanoma it was 6.08% (active); in the assay on SK-MEL-28 melanoma, 15% (inactive); in the assay on SK-MEL-2 melanoma, -9.06% (active); in the assay on EKVX NSCLC, 48.2% (inactive). In addition, the growth in the assay with SN12C renal was 18.8% (inactive); in the assay with UO-31 renal, 41.7% (inactive); in the assay with TK-10 renal, 62.5% (inactive); in the assay on ACHN renal it was 27.1% (inactive); in the assay with CAKI-1 renal it was 14.5% (inactive); in the assay on A498 renal it was 16.4% (inactive). For the same compound, the growth with CCRF-CEM leukemia was 22.2% (inactive); in the assay on MOLT-4 leukemia, 14.3% (inactive).
On to `CN1CCN(CCNc2nc(-c3cccc(NS(=O)(=O)c4cccc5c(N(C)C)cccc45)c3)cs2)CC1`, for which the growth in the assay with HCT-15 colon was 18.5% (inactive); in the assay with HT29 colon, 71.6% (inactive); in the assay with SNB-75 CNS, 73.8% (inactive); in the assay with SNB-19 CNS, 75.5% (inactive); in the assay with U251 CNS, 65.9% (inactive); in the assay on PC-3 prostate, 65.5% (inactive). The growth with SK-MEL-5 melanoma was 12.2% (inactive); in the assay with UACC-62 melanoma, 65.7% (inactive); in the assay with LOX IMVI melanoma, 38.1% (inactive); with SK-MEL-28 melanoma it was 40.2% (inactive); in the assay on SK-MEL-2 melanoma, 103% (inactive); with EKVX NSCLC, 50% (inactive). In addition, the growth in the assay with SN12C renal is 58.9% (inactive); in the assay on UO-31 renal it was 56.8% (inactive); with TK-10 renal, 90.7% (inactive); in the assay on ACHN renal, 72.5% (inactive); in the assay with CAKI-1 renal, 58.6% (inactive); in the assay with CCRF-CEM leukemia, 60.1% (inactive). In addition, the growth with MOLT-4 leukemia is 44.6% (inactive).
Consider `C=C(C)[C@@H]1CC[C@]2(C(=O)O)CC[C@]3(C)[C@H](CC[C@@H]4[C@@]5(C)C/C(=C/c6ccccn6)C(=O)C(C)(C)[C@@H]5CC[C@]43C)[C@@H]12`, for which the growth is 18.9% (inactive) in the assay with HCT-15 colon; 40.8% (inactive) with HT29 colon; 61.1% (inactive) in the assay on SNB-75 CNS; 50.3% (inactive) in the assay with SNB-19 CNS; 27.9% (inactive) with U251 CNS; 28.4% (inactive) with PC-3 prostate. The growth is 31.8% (inactive) in the assay with SK-MEL-5 melanoma; 40.1% (inactive) in the assay with UACC-62 melanoma; 34.6% (inactive) in the assay on LOX IMVI melanoma; 64% (inactive) with SK-MEL-28 melanoma; 68.5% (inactive) in the assay with SK-MEL-2 melanoma; 33.3% (inactive) in the assay on EKVX NSCLC. Moreover, the growth with SN12C renal is 41.1% (inactive); in the assay with UO-31 renal it was 35.8% (inactive); in the assay on TK-10 renal, 60.8% (inactive); in the assay with ACHN renal, 35.9% (inactive); in the assay with CAKI-1 renal, 26.8% (inactive); in the assay with A498 renal it was 61.7% (inactive). Further, the growth was 21.8% (inactive) in the assay with CCRF-CEM leukemia and 29.4% (inactive) in the assay on MOLT-4 leukemia.
As to `Cn1cc(-c2nnc(N)nc2-c2c[nH]c3ccc(Br)cc23)c2cc(Br)ccc21`, the growth with HCT-15 colon is 91.3% (inactive); in the assay on HT29 colon it was 97.1% (inactive); in the assay on SNB-75 CNS, 82.3% (inactive); with SNB-19 CNS it was 98.7% (inactive); in the assay on U251 CNS it was 99.7% (inactive); in the assay with PC-3 prostate, 102% (inactive). The growth in the assay on SK-MEL-5 melanoma is 101% (inactive); in the assay with UACC-62 melanoma, 97.7% (inactive); with LOX IMVI melanoma, 101% (inactive); in the assay with SK-MEL-28 melanoma, 101% (inactive); in the assay on SK-MEL-2 melanoma, 110% (inactive); with EKVX NSCLC, 103% (inactive). Also, the growth is 110% (inactive) in the assay with SN12C renal; 84.2% (inactive) in the assay on UO-31 renal; 78.7% (inactive) in the assay on TK-10 renal; 94.7% (inactive) in the assay with ACHN renal; 85.9% (inactive) in the assay with CAKI-1 renal; 108% (inactive) in the assay on CCRF-CEM leukemia. For the same compound, in the assay on MOLT-4 leukemia, the growth is 107% (inactive).
